Measurements from paper PMC11024108.

Columns and labels:
[1] = target: AP-2 complex subunit beta (UniProt Q9DBG3); assay: cross-link between two proteins; cross-linking mass spectrometry
[2] = target: Elongation factor Tu, mitochondrial (UniProt P49411); assay: cross-linking mass spectrometry
[3] = target: Large ribosomal subunit protein bL12m (UniProt P52815); assay: cross-linking mass spectrometry
[4] = target: Large ribosomal subunit protein mL45 (UniProt Q9BRJ2); assay: cross-linking mass spectrometry
[5] = target: Leucine-rich PPR motif-containing protein, mitochondrial (UniProt P42704); assay: cross-linking mass spectrometry
[6] = target: 3-hydroxyacyl-CoA dehydrogenase type-2 (UniProt Q99714); assay: cross-link between two proteins; cross-linking mass spectrometry
[7] = target: ATP synthase peripheral stalk subunit OSCP, mitochondrial (UniProt P48047); assay: as above
[8] = target: Acyl-coenzyme A thioesterase 9, mitochondrial (UniProt Q9Y305); assay: as above
[9] = target: Alpha-aminoadipic semialdehyde dehydrogenase (UniProt P49419); assay: as above
[10] = target: Aspartate--tRNA ligase, mitochondrial (UniProt Q6PI48); assay: as above
[11] = target: Delta(3,5)-Delta(2,4)-dienoyl-CoA isomerase, mitochondrial (UniProt Q13011); assay: as above
[12] = target: Elongation factor G, mitochondrial (UniProt Q96RP9); assay: as above
[13] = target: Heat shock protein 75 kDa, mitochondrial (UniProt Q12931); assay: as above
[14] = target: Hydroxyacyl-coenzyme A dehydrogenase, mitochondrial (UniProt Q16836); assay: as above
[15] = target: Isocitrate dehydrogenase [NAD] subunit alpha, mitochondrial (UniProt P50213); assay: as above
[16] = target: NADH dehydrogenase [ubiquinone] 1 alpha subcomplex subunit 5 (UniProt Q16718); assay: as above
[17] = target: Polyribonucleotide nucleotidyltransferase 1, mitochondrial (UniProt Q8TCS8); assay: as above
[18] = target: Presequence protease, mitochondrial (UniProt Q5JRX3); assay: as above
[19] = target: Solute carrier family 25 member 3 (UniProt Q00325); assay: as above
[20] = target: Stomatin-like protein 2, mitochondrial (UniProt Q9UJZ1); assay: as above
[21] = target: Succinate-semialdehyde dehydrogenase, mitochondrial (UniProt P51649); assay: as above
[22] = target: Transcription factor A, mitochondrial (UniProt Q00059); assay: as above
[23] = target: Tyrosine--tRNA ligase, mitochondrial (UniProt Q9Y2Z4); assay: as above
Zeta-crystallin = Zeta-crystallin (UniProt Q08257); assay: as above
[24] = target: ATP synthase peripheral stalk subunit d, mitochondrial (UniProt Q9DCX2); assay: as above
[25] = target: AP2-associated protein kinase 1 (UniProt Q3UHJ0); assay: as above
Annexin A11 = Annexin A11 (UniProt P50995); assay: as above
Amphiphysin = Amphiphysin (UniProt Q7TQF7); assay: as above
[26] = target: 14-3-3 protein zeta/delta (UniProt P63101); assay: as above
Ataxin-2 = Ataxin-2 (UniProt Q99700); assay: as above
[27] = target: ATP-dependent 6-phosphofructokinase, platelet type (UniProt Q9WUA3); assay: as above
[28] = target: B-cell receptor-associated protein 31 (UniProt Q61335); assay: as above
[29] = target: Brain acid soluble protein 1 (UniProt Q91XV3); assay: as above
P2X purinoceptor 7 = P2X purinoceptor 7 (UniProt Q9Z1M0); assay: as above
[30] = target: 2-oxoglutarate dehydrogenase-like, mitochondrial (UniProt Q9ULD0); assay: as above
[31] = target: ATP synthase F(0) complex subunit e, mitochondrial (UniProt P56385); assay: as above
[32] = target: ATP synthase F(1) complex subunit alpha, mitochondrial (UniProt P25705); assay: as above
ADP/ATP translocase 2 = ADP/ATP translocase 2 (UniProt P51881); assay: as above
Alpha-internexin = Alpha-internexin (UniProt P46660); assay: as above
[33] = target: 14-3-3 protein zeta/delta (UniProt P63104); assay: as above
Actin, cytoplasmic 1 = Actin, cytoplasmic 1 (UniProt P60710); assay: as above
[34] = target: Actin-binding protein WASF1 (UniProt Q8R5H6); assay: as above
AP-2 complex subunit mu [35] = target: AP-2 complex subunit mu (UniProt P84091); assay: as above
[36] = target: AP-2 complex subunit sigma (UniProt P62743); assay: as above
[37] = target: SH3-containing GRB2-like protein 3-interacting protein 1 (UniProt Q8VD37); assay: as above
[38] = target: ATPase inhibitor, mitochondrial (UniProt Q9UII2); assay: as above
[39] = target: Stress-70 protein, mitochondrial (UniProt P38646); assay: as above
[40] = target: ATP synthase F(0) complex subunit 8 (UniProt P03928); assay: as above
[41] = target: Trifunctional enzyme subunit alpha, mitochondrial (UniProt P40939); assay: as above
[42] = target: Trifunctional enzyme subunit beta, mitochondrial (UniProt P55084); assay: as above
[43] = target: AP-3 complex subunit mu-1 (UniProt Q9Y2T2); assay: as above
[44] = target: ADP-ribosylation factor-like protein 8B (UniProt Q9NVJ2); assay: as above
[45] = target: Aconitate hydratase, mitochondrial (UniProt Q99798); assay: as above
[46] = target: Malate dehydrogenase, mitochondrial (UniProt P40926); assay: as above
[47] = target: Neurofilament heavy polypeptide (UniProt P19246); assay: as above
[48] = target: Neurofilament medium polypeptide (UniProt P08553); assay: as above
[49] = target: AP-2 complex subunit beta (UniProt P63010); assay: as above
AP-2 complex subunit mu [50] = target: AP-2 complex subunit mu (UniProt Q96CW1); assay: as above
[51] = target: Epidermal growth factor receptor substrate 15-like 1 (UniProt Q9UBC2); assay: as above
[52] = target: Phosphatidylinositol-binding clathrin assembly protein (UniProt Q13492); assay: as above
[53] = target: AP-3 complex subunit beta-2 (UniProt Q9JME5); assay: as above
[54] = target: AP-3 complex subunit sigma-1 (UniProt Q9DCR2); assay: as above
[55] = target: BOS complex subunit NOMO2 (UniProt Q5JPE7); assay: as above
[56] = target: 3-hydroxyisobutyryl-CoA hydrolase, mitochondrial (UniProt Q6NVY1); assay: as above
Alpha-actinin-2 = Alpha-actinin-2 (UniProt Q9JI91); assay: as above
[57] = target: Adenylate kinase 2, mitochondrial (UniProt P54819); assay: as above
Cytochrome c = Cytochrome c (UniProt P99999); assay: as above
[58] = target: Glycerol-3-phosphate dehydrogenase, mitochondrial (UniProt P43304); assay: as above
[59] = target: Bifunctional glutamate/proline--tRNA ligase (UniProt Q8CGC7); assay: as above
[60] = target: Charged multivesicular body protein 3 (UniProt Q9Y3E7); assay: cross-linking mass spectrometry
[61] = target: Charged multivesicular body protein 2b (UniProt Q9UQN3); assay: cross-link between two proteins; cross-linking mass spectrometry
[62] = target: COMM domain-containing protein 8 (UniProt Q9CZG3); assay: as above
Calnexin = Calnexin (UniProt P27824); assay: as above
[63] = target: Transmembrane emp24 domain-containing protein 10 (UniProt P49755); assay: as above
Calreticulin = Calreticulin (UniProt P27797); assay: as above

Sequence of AP-2 complex subunit beta (UniProt Q9DBG3) (Q9DBG3 whole entry, one chain of several): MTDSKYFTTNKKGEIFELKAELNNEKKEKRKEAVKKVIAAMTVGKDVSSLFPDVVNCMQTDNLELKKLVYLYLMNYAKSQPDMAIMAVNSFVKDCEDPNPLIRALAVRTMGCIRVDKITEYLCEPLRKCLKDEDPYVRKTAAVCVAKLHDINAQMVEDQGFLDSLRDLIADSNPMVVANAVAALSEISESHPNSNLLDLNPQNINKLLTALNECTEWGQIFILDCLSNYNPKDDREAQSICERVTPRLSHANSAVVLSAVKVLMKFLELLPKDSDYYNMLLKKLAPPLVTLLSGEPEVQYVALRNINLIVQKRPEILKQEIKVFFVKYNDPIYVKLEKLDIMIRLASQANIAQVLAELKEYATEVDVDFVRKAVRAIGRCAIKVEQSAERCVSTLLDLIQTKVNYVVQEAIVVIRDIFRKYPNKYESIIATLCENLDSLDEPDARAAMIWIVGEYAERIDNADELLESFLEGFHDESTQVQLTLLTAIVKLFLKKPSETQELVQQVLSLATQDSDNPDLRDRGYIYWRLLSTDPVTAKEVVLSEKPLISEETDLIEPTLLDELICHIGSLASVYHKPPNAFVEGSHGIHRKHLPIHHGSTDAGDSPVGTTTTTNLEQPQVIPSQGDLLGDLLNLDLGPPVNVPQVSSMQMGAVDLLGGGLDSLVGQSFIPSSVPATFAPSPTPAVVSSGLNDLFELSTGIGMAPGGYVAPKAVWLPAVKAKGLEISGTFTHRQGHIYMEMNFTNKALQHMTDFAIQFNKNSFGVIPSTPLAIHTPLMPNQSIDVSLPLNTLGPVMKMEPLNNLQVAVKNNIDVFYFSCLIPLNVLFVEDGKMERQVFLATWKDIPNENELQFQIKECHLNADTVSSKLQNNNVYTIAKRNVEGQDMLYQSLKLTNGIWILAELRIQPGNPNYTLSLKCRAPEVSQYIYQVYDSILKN
Sequence of Alpha-internexin (P46660 whole entry): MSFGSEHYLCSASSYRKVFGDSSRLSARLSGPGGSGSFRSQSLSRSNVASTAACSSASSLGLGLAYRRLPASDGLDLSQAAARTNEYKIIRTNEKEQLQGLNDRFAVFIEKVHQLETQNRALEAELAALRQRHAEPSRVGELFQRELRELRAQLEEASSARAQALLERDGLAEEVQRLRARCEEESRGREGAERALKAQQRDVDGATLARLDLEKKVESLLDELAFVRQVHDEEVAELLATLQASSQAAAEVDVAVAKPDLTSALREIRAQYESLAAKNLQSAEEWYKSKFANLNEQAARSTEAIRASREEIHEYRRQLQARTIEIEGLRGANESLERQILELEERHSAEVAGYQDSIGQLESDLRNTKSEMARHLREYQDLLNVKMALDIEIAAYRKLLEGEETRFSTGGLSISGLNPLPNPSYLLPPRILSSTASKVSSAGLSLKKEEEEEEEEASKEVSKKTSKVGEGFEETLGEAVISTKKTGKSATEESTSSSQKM
Sequence of ATP synthase peripheral stalk subunit d, mitochondrial, O75947 (O75947 whole entry): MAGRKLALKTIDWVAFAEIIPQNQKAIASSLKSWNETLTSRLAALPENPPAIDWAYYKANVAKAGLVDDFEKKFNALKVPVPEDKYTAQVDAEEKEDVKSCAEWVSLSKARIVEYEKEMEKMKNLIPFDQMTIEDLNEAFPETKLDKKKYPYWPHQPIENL
Sequence of ATP synthase F(0) complex subunit e, mitochondrial (P56385 whole entry, one chain of several): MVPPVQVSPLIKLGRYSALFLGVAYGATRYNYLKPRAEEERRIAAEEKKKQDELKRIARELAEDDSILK
Sequence of 14-3-3 protein zeta/delta (UniProt P63101) (P63101 whole entry, stated change not applied): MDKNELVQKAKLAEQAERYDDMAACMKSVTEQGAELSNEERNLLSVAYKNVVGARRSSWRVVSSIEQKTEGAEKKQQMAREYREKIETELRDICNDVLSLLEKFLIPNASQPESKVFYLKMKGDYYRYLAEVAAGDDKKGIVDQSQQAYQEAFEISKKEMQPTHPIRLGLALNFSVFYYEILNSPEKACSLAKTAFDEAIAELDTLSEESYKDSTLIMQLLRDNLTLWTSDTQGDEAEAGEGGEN
Sequence of Glyceraldehyde-3-phosphate dehydrogenase, P16858 (P16858 whole entry): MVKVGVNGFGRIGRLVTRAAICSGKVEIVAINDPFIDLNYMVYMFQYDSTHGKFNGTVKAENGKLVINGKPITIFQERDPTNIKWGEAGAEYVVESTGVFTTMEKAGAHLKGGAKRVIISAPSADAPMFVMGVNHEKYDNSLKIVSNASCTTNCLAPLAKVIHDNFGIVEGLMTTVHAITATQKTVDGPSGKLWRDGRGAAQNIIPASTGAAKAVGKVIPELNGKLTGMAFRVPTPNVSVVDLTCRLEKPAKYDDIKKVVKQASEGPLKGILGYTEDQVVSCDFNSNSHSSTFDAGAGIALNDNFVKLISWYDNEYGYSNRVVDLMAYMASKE
Sequence of Solute carrier family 25 member 3 (Q00325 whole entry): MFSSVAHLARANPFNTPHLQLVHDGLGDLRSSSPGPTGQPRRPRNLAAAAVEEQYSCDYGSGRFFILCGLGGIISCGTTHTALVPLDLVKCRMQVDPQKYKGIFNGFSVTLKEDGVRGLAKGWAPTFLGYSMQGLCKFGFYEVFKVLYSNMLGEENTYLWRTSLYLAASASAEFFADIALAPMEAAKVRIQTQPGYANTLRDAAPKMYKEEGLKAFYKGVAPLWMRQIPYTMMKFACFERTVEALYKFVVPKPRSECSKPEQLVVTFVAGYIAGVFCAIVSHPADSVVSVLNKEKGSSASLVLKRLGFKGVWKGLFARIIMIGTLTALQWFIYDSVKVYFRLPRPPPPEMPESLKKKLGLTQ
Sequence of Peptidyl-prolyl cis-trans isomerase B, P23284 (P23284 whole entry): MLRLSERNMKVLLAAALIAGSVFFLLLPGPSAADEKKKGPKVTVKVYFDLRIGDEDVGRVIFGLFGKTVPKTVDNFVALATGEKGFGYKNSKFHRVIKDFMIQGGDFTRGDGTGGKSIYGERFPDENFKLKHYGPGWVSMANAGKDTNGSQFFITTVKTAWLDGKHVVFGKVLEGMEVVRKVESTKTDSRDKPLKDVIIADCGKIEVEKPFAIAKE
Sequence of Trifunctional enzyme subunit alpha, mitochondrial, P40939 (P40939 whole entry): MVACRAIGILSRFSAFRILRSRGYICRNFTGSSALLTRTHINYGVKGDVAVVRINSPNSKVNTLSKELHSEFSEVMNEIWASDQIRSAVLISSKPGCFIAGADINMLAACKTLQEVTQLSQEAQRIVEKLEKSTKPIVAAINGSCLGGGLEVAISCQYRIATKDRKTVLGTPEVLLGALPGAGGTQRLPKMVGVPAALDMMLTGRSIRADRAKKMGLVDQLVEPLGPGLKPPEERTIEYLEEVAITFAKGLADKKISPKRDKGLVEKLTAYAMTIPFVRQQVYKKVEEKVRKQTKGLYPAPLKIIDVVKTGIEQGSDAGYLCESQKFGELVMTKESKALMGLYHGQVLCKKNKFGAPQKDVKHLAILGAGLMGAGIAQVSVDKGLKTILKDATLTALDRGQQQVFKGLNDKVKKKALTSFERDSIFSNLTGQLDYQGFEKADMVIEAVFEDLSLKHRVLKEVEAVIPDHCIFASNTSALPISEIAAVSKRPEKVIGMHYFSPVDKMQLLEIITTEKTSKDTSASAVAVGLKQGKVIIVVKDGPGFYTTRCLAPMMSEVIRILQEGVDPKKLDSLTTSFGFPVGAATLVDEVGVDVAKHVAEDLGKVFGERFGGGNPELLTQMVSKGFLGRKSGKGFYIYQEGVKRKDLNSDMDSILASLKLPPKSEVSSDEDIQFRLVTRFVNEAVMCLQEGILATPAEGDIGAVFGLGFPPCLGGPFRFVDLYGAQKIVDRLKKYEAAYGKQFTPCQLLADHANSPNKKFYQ
Sequence of AP2-associated protein kinase 1 (Q3UHJ0 whole entry): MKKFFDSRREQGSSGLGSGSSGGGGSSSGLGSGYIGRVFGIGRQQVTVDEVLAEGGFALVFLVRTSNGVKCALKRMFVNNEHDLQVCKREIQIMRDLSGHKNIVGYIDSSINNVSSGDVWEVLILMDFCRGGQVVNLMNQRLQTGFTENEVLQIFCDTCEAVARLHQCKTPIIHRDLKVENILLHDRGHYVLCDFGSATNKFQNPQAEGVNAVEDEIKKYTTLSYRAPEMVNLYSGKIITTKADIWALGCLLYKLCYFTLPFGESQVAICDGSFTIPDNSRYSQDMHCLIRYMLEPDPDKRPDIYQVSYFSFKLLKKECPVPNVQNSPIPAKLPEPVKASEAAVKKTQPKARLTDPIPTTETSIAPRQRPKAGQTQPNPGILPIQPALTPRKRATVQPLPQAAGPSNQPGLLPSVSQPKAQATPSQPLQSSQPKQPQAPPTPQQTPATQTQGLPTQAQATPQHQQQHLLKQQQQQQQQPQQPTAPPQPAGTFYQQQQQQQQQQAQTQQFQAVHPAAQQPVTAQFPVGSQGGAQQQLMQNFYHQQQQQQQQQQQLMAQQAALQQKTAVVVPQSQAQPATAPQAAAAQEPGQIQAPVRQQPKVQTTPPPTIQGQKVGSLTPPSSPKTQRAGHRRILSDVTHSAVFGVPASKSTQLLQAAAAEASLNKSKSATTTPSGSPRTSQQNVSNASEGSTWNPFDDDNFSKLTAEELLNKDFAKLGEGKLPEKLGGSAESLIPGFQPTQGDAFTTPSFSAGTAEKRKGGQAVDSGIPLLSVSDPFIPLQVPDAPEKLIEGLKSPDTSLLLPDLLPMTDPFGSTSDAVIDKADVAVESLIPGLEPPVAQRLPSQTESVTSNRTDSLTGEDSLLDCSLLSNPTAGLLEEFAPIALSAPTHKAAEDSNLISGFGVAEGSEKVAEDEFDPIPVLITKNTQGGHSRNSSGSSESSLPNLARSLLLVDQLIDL
Sequence of Transmembrane emp24 domain-containing protein 10 (P49755 whole entry, the tested form may be a part): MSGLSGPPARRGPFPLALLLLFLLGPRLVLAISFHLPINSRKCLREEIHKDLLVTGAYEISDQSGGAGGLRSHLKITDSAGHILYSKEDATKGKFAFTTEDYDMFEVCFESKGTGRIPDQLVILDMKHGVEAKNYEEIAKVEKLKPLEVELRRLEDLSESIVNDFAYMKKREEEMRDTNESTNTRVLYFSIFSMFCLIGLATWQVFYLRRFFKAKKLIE
Sequence of ATP synthase peripheral stalk subunit d, mitochondrial (Q9DCX2 whole entry): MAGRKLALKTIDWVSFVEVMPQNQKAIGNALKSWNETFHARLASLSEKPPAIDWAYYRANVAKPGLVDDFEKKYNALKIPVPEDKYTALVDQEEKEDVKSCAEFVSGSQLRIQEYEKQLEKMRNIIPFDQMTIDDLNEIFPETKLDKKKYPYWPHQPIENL

Substance: Adaptin ear-binding coat-associated protein 1, Q9CR95
- listed as a hit [1]: yes

Substance: Malate dehydrogenase, mitochondrial, P40926
- listed as a hit [2]: yes
- listed as a hit [3]: yes
- listed as a hit [4]: yes
- listed as a hit [5]: yes
- listed as a hit [6]: yes
- listed as a hit [7]: yes
- listed as a hit [8]: yes
- listed as a hit [9]: yes
- listed as a hit [10]: yes
- listed as a hit [11]: yes
- listed as a hit [12]: yes
- listed as a hit [13]: yes
- listed as a hit [14]: yes
- listed as a hit [15]: yes
- listed as a hit [16]: yes
- listed as a hit [17]: yes
- listed as a hit [18]: yes
- listed as a hit [19]: yes
- listed as a hit [20]: yes
- listed as a hit [21]: yes
- listed as a hit [22]: yes
- listed as a hit [23]: yes
- listed as a hit (Zeta-crystallin): yes

Substance: ATP synthase peripheral stalk subunit F6, mitochondrial, P97450
- listed as a hit [24]: yes

Substance: AP-2 complex subunit mu, P84091
- listed as a hit [1]: yes
- listed as a hit [25]: yes

Substance: Annexin A7, P20073
- listed as a hit (Annexin A11): yes

Substance: Myc box-dependent-interacting protein 1, O08539
- listed as a hit (Amphiphysin): yes

Substance: 14-3-3 protein gamma, P61982
- listed as a hit [26]: yes

Substance: 14-3-3 protein epsilon, P62259
- listed as a hit [26]: yes

Substance: Ataxin-2-like protein, Q8WWM7
- listed as a hit (Ataxin-2): yes

Substance: ATP-dependent 6-phosphofructokinase, muscle type, P47857
- listed as a hit [27]: yes

Substance: B-cell receptor-associated protein 29, Q61334
- listed as a hit [28]: yes

Substance: Glyceraldehyde-3-phosphate dehydrogenase, P16858
- listed as a hit [29]: yes
- listed as a hit (P2X purinoceptor 7): yes

Substance: 2-oxoglutarate dehydrogenase complex component E1, Q02218
- listed as a hit [30]: yes

Substance: AP-2 complex subunit alpha-1, P17426
- listed as a hit [1]: yes
- listed as a hit [25]: yes

Substance: Trifunctional enzyme subunit beta, mitochondrial, P55084
- listed as a hit [31]: yes

Substance: ATP synthase peripheral stalk subunit b, mitochondrial, P24539
- listed as a hit [32]: yes

Substance: ADP/ATP translocase 1, P48962
- listed as a hit (ADP/ATP translocase 2): yes

Substance: Neurofilament heavy polypeptide, P19246
- listed as a hit (Alpha-internexin): yes

Substance: 14-3-3 protein gamma, P61981
- listed as a hit [33]: yes

Substance: Trifunctional enzyme subunit alpha, mitochondrial, P40939
- listed as a hit [31]: yes
- listed as a hit [19]: yes

Substance: SH3-containing GRB2-like protein 3-interacting protein 1, Q8VD37
- listed as a hit [1]: yes

Substance: WD repeat-containing protein 1, O88342
- listed as a hit (Actin, cytoplasmic 1): yes

Substance: Adenylyl cyclase-associated protein 1, P40124
- listed as a hit (Actin, cytoplasmic 1): yes

Substance: Cytoplasmic FMR1-interacting protein 2, Q5SQX6
- listed as a hit [34]: yes

Substance: AP-1 complex subunit beta-1, O35643
- listed as a hit (AP-2 complex subunit mu [35]): yes
- listed as a hit [36]: yes
- listed as a hit [37]: yes

Substance: ATP synthase F(1) complex subunit gamma, mitochondrial, P36542
- listed as a hit [38]: yes
- listed as a hit [39]: yes

Substance: ATP synthase peripheral stalk subunit d, mitochondrial, O75947
- listed as a hit [40]: yes
- listed as a hit [41]: yes
- listed as a hit [42]: yes

Substance: AP-3 complex subunit beta-1, O00203
- listed as a hit [43]: yes

Substance: AP-2 complex subunit mu, Q96CW1
- listed as a hit [44]: yes

Substance: Neurofilament medium polypeptide, P08553
- listed as a hit (Alpha-internexin): yes

Substance: Fumarate hydratase, mitochondrial, P07954
- listed as a hit [45]: yes
- listed as a hit [46]: yes

Substance: Neurofilament light polypeptide, P08551
- listed as a hit (Alpha-internexin): yes
- listed as a hit [47]: yes
- listed as a hit [48]: yes

Substance: AP-2 complex subunit alpha-2, O94973
- listed as a hit [49]: yes
- listed as a hit (AP-2 complex subunit mu [50]): yes
- listed as a hit [51]: yes
- listed as a hit [52]: yes

Substance: AP-3 complex subunit delta-1, O54774
- listed as a hit [53]: yes
- listed as a hit [54]: yes

Substance: BOS complex subunit NOMO3, P69849
- listed as a hit [55]: yes

Substance: Mitochondrial-processing peptidase subunit alpha, Q10713
- listed as a hit [56]: yes

Substance: Synaptopodin, Q8CC35
- listed as a hit (Alpha-actinin-2): yes

Substance: Prohibitin 1, P35232
- listed as a hit [57]: yes
- listed as a hit (Cytochrome c): yes
- listed as a hit [58]: yes

Substance: Isoleucine--tRNA ligase, cytoplasmic, Q8BU30
- listed as a hit [59]: yes

Substance: Charged multivesicular body protein 1a, Q9HD42
- listed as a hit [60]: yes
- listed as a hit [61]: yes

Substance: COMM domain-containing protein 1, Q8K4M5
- listed as a hit [62]: yes

Substance: Peptidyl-prolyl cis-trans isomerase B, P23284
- listed as a hit (Calnexin): yes
- listed as a hit [63]: yes

Substance: Endoplasmic reticulum chaperone BiP, P11021
- listed as a hit (Calreticulin): yes
